# From PubChem
# MLL AF4-AF9 inh: inhibitors of AF4 peptide binding to AF9, primary screen, biochemical, AlphaScreen, biotin-AF4 peptide, FLAG-AF9, single point. Protein AF-9 (Homo sapiens), P42568. actives 0.47% (n = 350,000). AID 651704, 2012. inhibition, % at 10 µM;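 active = every replicate reaching a set inhibition limit, whatever the replicate mean, cut at about 25% in these data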
# MITF act: activators of MITF-driven TRPM1 promoter reporter, primary screen, cell-based, SK-MEL-5, luciferase, single point | AID 588334, 2011 | activation, % at 12.5 µM | SK-MEL-5 TRPM1-promoter luciferase, 24 h; % of positive control, neutral wells = 0 | actives 0.75% (n = 300,000);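 active = mean activation of at least 80% with every replicate also reaching 80%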
# esBAF inh: Bmi1 luciferase reporter increase in mESCs, primary screen, esBAF inhibitor project, mouse ES cells, Bmi1 luciferase knock-in, single point; 24 h; 100% = twice the neutral-well signal; reporter increase, % at 12.5 µM; AID 602393, 2012; actives 2% (n = 350,000); in the data active = activation above about 40%;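 also: a rise in the Bmi1 reporter signal indicates esBAF inhibition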
# Wnt act: Wnt/beta-catenin pathway activators, primary screen, cell-based, plate reader, single point; Wnt/beta-catenin reporter cell assay, activator; activation, % at 9.35 µM; actives 1.2% (n = 300,000); AID 743398, 2014; in the data active = activation above about 30%, passing the limit was not always enough
# SMARCA2 activ: SMARCA2 (BRM) function activators, primary screen, cell-based, luminescence, high throughput. actives 1% (n = 370,000). AID 652017, 2013. activation, % at 9.1 µM. MG213 cells, MMTV-luciferase reporter, dexamethasone, overnight; in the data active = activation above about 7.8%
# FGF22 binding: binders of human FGF22 protein, primary screen, FGF22 synaptogenesis inhibitor project, biophysical, thermal shift, single point | Fibroblast growth factor 22 (Homo sapiens), Q9HCT0 | recombinant FGF22 thermal shift, SYPRO orange fluorescence; percent of sucrose octasulfate shift, DMSO zero | activity (Tm shift, normalised), % at 9.99 µM | actives 1.5% (n = 340,000);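 active = mean Tm shift, scaled 0 neutral to 100 positive control, at about 1.3% or above, every replicate too, limit read from the data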
# Target sequence (Q9HCT0 whole entry, looked up): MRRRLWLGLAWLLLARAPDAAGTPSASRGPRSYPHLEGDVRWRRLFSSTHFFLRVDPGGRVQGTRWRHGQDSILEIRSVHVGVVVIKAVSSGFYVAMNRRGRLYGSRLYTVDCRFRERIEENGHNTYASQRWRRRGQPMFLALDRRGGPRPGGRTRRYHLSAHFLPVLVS
# Hits are given with their value; n = inactive; u = inconclusive; x = no result shown. Sampled rows, rich in hits. Any-hit rate of the full collection: about 4.3%.
SMILES,MLL AF4-AF9 inh,MITF act,esBAF inh,Wnt act,SMARCA2 activ,FGF22 binding
CC(C)C(=O)Nc1nc(-c2ccc3c(c2)CCN3C(=O)C2CC2)cs1,n,n,n,n,n,n
CN(C)S(=O)(=O)c1ccc(Nc2ccc(-c3ccc4c(c3)OCCO4)nn2)cc1,n,n,n,n,n,n
Cc1cnc(NC(=O)Cc2ccc(S(=O)(=O)N3CCOCC3)s2)s1,n,n,x,n,n,n
O=C(O)CSc1nnnn1-c1ccc2c(c1)OCCO2,x,x,n,n,n,x
COC(=O)C[C@H]1C[C@@H]2c3cc(NC(=O)C4CCC4)ccc3O[C@@H]2[C@@H](CO)O1,n,x,n,x,x,n
CCOC(=O)Nc1nnc(-c2cccc(OC)c2)s1,x,n,n,n,n,x
COC(=O)c1cn(C[C@@H](Cc2ccccc2)NC(=O)Nc2ccccc2)nn1,n,x,x,x,x,n
CC(=O)Nc1ccc(NC(=O)CSc2nnc(NC(=O)c3ccccc3F)s2)cc1,n,x,n,n,n,1.9
CC1(C)CSC(=NCCc2ccccc2)N1,n,n,44.6,n,n,n
COc1ccc(OC)c(NC(=O)CSc2ncccc2C(=O)O)c1,x,n,n,x,n,x
Cc1n[nH]c(=S)n1/N=C/c1ccc(OCc2ccc(Cl)cc2)cc1,x,x,n,x,n,x
CN(C)N1C(N)=C(C#N)C(c2cccc(Cl)c2)C2=C1CCCC2=O (stereo unspecified),n,n,n,n,n,n
CCOC(=O)c1sc(NC(=O)Nc2ccc(F)cc2)nc1C,n,102.8,x,n,n,n
COc1ccc(NC(=O)N(C)C[C@@H]2OCCCC[C@H](C)Oc3ccc(NC(=O)c4ccncc4)cc3C(=O)N([C@@H](C)CO)C[C@H]2C)cc1,x,x,n,x,x,n
CC=Cc1ccc2n(c1=O)C[C@H]1[C@H](CO)[C@@H](C(=O)NCCc3ccncc3)[C@@H]2N1CCc1ccccc1 (mixture of isomers),n,x,x,x,x,x
CCOC(=O)C1(CCCc2ccccc2)CCN(Cc2nccn2CC)CC1,n,n,x,n,n,43
CCOC(=O)Cc1c(C)nc2c(-c3ccc(Cl)cc3)cnn2c1C,n,n,n,n,n,n
COc1ccc(N(C)S(=O)(=O)c2ccc(Cl)c(C(=O)NCCc3ccc(Cl)cc3)c2)cc1,n,n,x,n,n,43
Cc1ccc(NC(=O)C2CCN(C(=O)NC3CCCCC3)CC2)cc1Cl,x,x,n,x,n,x
COc1ccc(NC(C)=O)c(C)c1,n,n,x,n,n,n
CC1Cc2ccccc2N1C(=O)c1ccc(N2CCCCC2)c([N+](=O)[O-])c1 (stereo unspecified),u,n,x,n,n,n
Cc1cc(C)n2ncc(/C(N)=N/OC(=O)c3ccccc3F)c2n1,n,u,x,38,n,n
Cc1onc(C(=O)Nc2sc3c(c2C#N)CCCC3)c1[N+](=O)[O-],n,n,x,35,n,n
CCc1ccc(NC(=O)CSc2nncn2-c2cccnc2)cc1,n,94,u,n,n,n
COc1ccc(Cl)cc1NC(=O)c1ccc2c(SCC(=O)O)c3c(nc2c1)CCCC3,n,n,n,n,n,n
SMILES,MLL AF4-AF9 inh,MITF act,esBAF inh,Wnt act,SMARCA2 activ,FGF22 binding
N/C(=N\OC(=O)COc1ccc2ccccc2c1)c1ccccn1,x,n,103,36,n,x
CCCNC(=O)N(C)C[C@H]1Oc2ncc(-c3ccccc3)cc2C(=O)N([C@@H](C)CO)C[C@@H]1C,n,x,n,x,x,n
Clc1ccc(-c2cn3c(n2)CCC3)cc1,x,92.5,x,x,n,x
O=C(NCc1ccccc1)[C@@H]1[C@@H](CO)[C@@H]2Cn3c(cccc3=O)[C@H]1N2C(=O)Cc1ccccn1,n,x,n,x,x,n
O=C(Cc1ccccc1)N[C@@H]1CC[C@H](CC(=O)N2CCCCC2)O[C@@H]1CO,n,x,n,x,x,n
COc1ccccc1CN(C)C[C@@H]1OCc2cn(nn2)CCCC(=O)N([C@@H](C)CO)C[C@@H]1C,n,x,n,x,x,n
O=C(CSCc1c(F)cccc1F)Nc1ccccc1,n,x,51,n,n,n
COc1cccc(/C=C/c2ccc3cccc(O)c3n2)c1OC,n,n,69,54,n,n
COc1ccc(CN(C)C[C@@H]2Oc3c(NS(C)(=O)=O)cccc3C(=O)N([C@H](C)CO)C[C@@H]2C)cc1,n,x,n,x,x,n
COCC(=O)Nc1ccc2c(c1)[C@@H]1C[C@@H](CC(=O)NC3CCCC3)O[C@H](CO)[C@@H]1O2,n,x,n,x,x,n
CCOc1ccc(/C=C/c2c([N+](=O)[O-])c(=O)n(C)c(=O)n2C)cc1,n,n,n,n,n,n
CCCCCC(=O)N/N=C/c1ccc(N(C)C)cc1,x,n,51.5,n,n,x
CSc1ccccc1C(=O)N1CCN(c2cccc(Cl)c2)CC1,n,n,x,n,n,43
CC(C)NC(=O)Nc1ccc2c(c1)CC(=O)N([C@@H](C)CO)C[C@@H](C)[C@H](CN(C)S(=O)(=O)c1ccccc1)O2,n,x,n,x,x,x
Oc1ccc(-c2nnc(SCc3ccccc3)o2)cc1,n,114,49,n,n,n
O=C(C[C@H]1CC[C@H]2[C@@H](COC[C@H](O)CN2C(=O)Nc2cccc(F)c2)O1)NCc1ccccc1Cl,n,x,n,x,x,n
O=C(Nc1cccc(Cl)c1)N1C[C@H]2[C@@H](c3ccccc31)[C@H](CO)N2C(=O)C1CC1,n,x,n,x,x,n
Cc1ccccc1OCC(=O)NNC=O,n,n,n,n,n,43.0
O=C(NC(=S)NC1CCCCCC1)c1cncc(Br)c1,x,95.5,x,37.3,n,x
COc1ccc(/C=N/NC(=O)C(=O)NCc2cccnc2)cc1,n,n,x,n,n,44
COc1ccc(C=NN(C)C(=O)Nc2cccc(Cl)c2)cc1OC,n,x,x,n,n,n
CN(C)S(=O)(=O)c1ccc(NC(=O)CCNC(=O)c2ccc([N+](=O)[O-])cc2)cc1,n,n,n,x,n,43
O=C(C[C@H]1C=C[C@@H](NS(=O)(=O)c2ccc(F)cc2)[C@H](CO)O1)N1CCC(Cc2ccccc2)CC1,n,x,n,x,x,n
Clc1ccc(OCCN2CCCCC2)cc1Cl,x,n,n,x,n,x
N#Cc1c(NC(=O)c2ccco2)sc2c1CCC2,n,90.9,53.5,n,n,n
Cc1ccc(S(=O)(=O)N(C)C[C@H]2Oc3ccc(NC(=O)NC4CCCCC4)cc3CC(=O)N([C@H](C)CO)C[C@@H]2C)cc1,n,x,n,x,x,n
C[C@@H]1CN([C@@H](C)CO)C(=O)c2cc(NC(=O)Nc3ccc4c(c3)OCO4)ccc2O[C@@H](C)CCCCO[C@@H]1CN(C)S(=O)(=O)c1cn(C)cn1,n,x,46.8,x,x,n
